Data published in PubChem BioAssay (NCATS).
Several values for one entry are separate records, joined by “and”; a condition that tells them apart may be missing. Equal values may be shown once. Results filed as inconclusive are left out. Unmarked numbers belong to inactive results. Activity calls are given as the source filed them. Calls come from the whole dose curve; as a rule, active = well fitted curve in either direction with a large enough effect (not every such curve was filed as active); inconclusive = small, poorly fitted or top-dose-only effect, or another doubt; inactive = flat fitted curve, though single readings scatter.

Test: NFAT Signaling Pathway (AID 444)
Conditions: Jurkat NFAT-bla M1, carbachol, beta-lactamase ratio, 5 h; at 7.69 µM (top of the series)
Excerpt: NCGC Assay Overview: The nuclear factor of activated T cells (NFAT) family of transcription factors has been found primarily in most immune system cells and some other non-immune cells. NFAT plays the immunomodulatory role, primarily in T-cell activation and differentiation. NFAT target genes are also involved in the regulation of apoptosis and differentiation in non-immune cell types. The NFAT sequence was engineered to the upstream of the ?-lactamase reporter gene and transfected into Jurkat cells with co-transfection of muscarinic receptor1 [provided by Invitrogen Corp]. When an extracellular stimulus, such as carbachol, binds to the GPCR M1 receptor, it stimulates a signaling cascade that activates NFAT response element and ?-lactamase expression by phosphorylating the NFAT binding protein. This cell based ?-lactamase reporter gene assay can accurately monitor any changes occurring along the NFAT pathway, and can be used for screening small molecule inhibitor or activator upon activation by carbachol EC50 concentration. A small molecular library were screened in a titration series resulting in AC50s (can be either IC50s or EC50s).
NCGC Assay Protocol Summary: The cells were prepared in RPMI 1640 medium containing 0.1% dialyzed FBS and 25 mM HEPES at 1.6 x 10^6cell/ml. The assay was performed in 1536-well plate format as follows: 5 ul of cell preparation 23 nl of compounds 1ul of carbachol (final concentration 1 uM) Briefly centrifuge the plates and incubate at 37 °C for 5 hours 1 ul of CCF4 dye mixture Incubate the plates at RT for 1 hour Read the plate in EnVision plate reader (Ex= 405nm, and Em1=460nm and Em2=530nm). The %Activity was determined from the ratio of 460nm/530nm. Data normalization and AC50 calculations were accomplished using GeneData software.
% is set by controls: 0 for no effect and ±100 for the full control effect.

| Structure (SMILES) | activity change, negative = inhibition |
| --- | --- |
| CS(=O)(=O)N1CCC2(CCCN(Cc3ccncc3)C2)CC1 | -20.7% |
| CN1CCC2(CC1)CCN(C(=O)c1ccco1)CC2 | -4.13% |
| c1cc(CN2CCCC3(CCNCC3)C2)ccn1 | -14.6% |
| CN1CC[C@@]2(CCCN(C(=O)c3csnn3)C2)C1 | -23.3% |
| c1csc(CN2CC3(CCNCC3)C2)n1 | 5.76% |
| O=C1NC(=S)NC(=O)C1=Cc1cccc2cc3ccccc3cc12 | -8.51% |
| O=C(Nc1ccccc1)N1CC[C@@]2(CCCN(C(=O)Oc3ccccc3)C2)C1 | 1.93% |
| O=C(Oc1ccccc1)N1CCC[C@@]2(CCN(C(c3ccccc3)c3ccccc3)C2)C1 | -12.9% |
| C[N+]1([O-])[C@@H]2CC(OC(=O)[C@@H](CO)c3ccccc3)C[C@@H]1[C@H]1O[C@H]12 (stereo not given in full) | -78.2% (active) |
| CC(C)CN1CC[C@@]2(CCCN(C(=O)c3ccncc3)C2)C1 | -22.2% |

Same assay, conditions: Jurkat NFAT-bla M1, carbachol, beta-lactamase ratio, 5 h; at 17.2 µM (top of the series)

| Structure (SMILES) | activity change, negative = inhibition |
| --- | --- |
| C[C@H]1CC[C@@]2(NC1)O[C@@H]1C[C@H]3[C@@H]4CC=C5C[C@@H](O)CC[C@]5(C)[C@@H]4CC[C@]3(C)[C@@H]1[C@@H]2C | 7.82% |
| C=C(C)[C@H]1[C@H]2OC(=O)[C@@H]1[C@]1(O)C[C@H]3O[C@]34C(=O)O[C@H]2[C@@]14C | -0.55% |
| O=[N+]([O-])O[C@H]1CO[C@H]2[C@H]1OC[C@@H]2O[N+](=O)[O-] | -5.68% |
| CC[C@H]1CN2CC[C@@H]1C[C@H]2[C@@H](O)c1ccnc2ccc(OC)cc12 | -20.4% |
| CCN(CC)C(=O)N[C@@H]1C[C@H]2c3cccc4[nH]cc(c34)C[C@@H]2N(C)C1 | 3.13% and -9.31% |
| C[C@H](N)[C@@H](O)c1ccccc1 | 10.1% |
| N[C@H]1C[C@H]1c1ccccc1 | -3.83% |
| CS(=N)(=O)CC[C@@H](N)C(=O)O (stereo not given in full) | -1.86% |
| CN1CCc2cc3c(cc2[C@@H]1[C@@H]1OC(=O)c2c1ccc1c2OCO1)OCO3 | 4.41% |
| COc1ccc(OC)c([C@H](O)[C@H](C)N)c1 | 4.39% |
| COc1cc2c3cc1Oc1cc(ccc1O)C[C@@H]1c4c(cc(OC)c(O)c4Oc4cccc(c4)C[C@H]3N(C)CC2)CC[N+]1(C)C | -7.53% |
| CC(C)(C)NC[C@H](O)c1cc(Cl)c(N)c(Cl)c1 | -7.65% |
| CNC[C@H](O)c1ccc(O)cc1 | -22.7% |
| COC1=C[C@H]2C3=C([C@H]2C1=O)[C@H](NC(C)=O)CCc1cc(OC)c(OC)c(OC)c13 | -4.77% |
| CN1[C@H]2CC(=O)C[C@@H]1[C@@H](O)C2 | -9.47% |
| COc1ccc(C(=O)OC2C[C@H]3CC[C@@H](C2)N3C)cc1OC (stereo not given in full) | -18.9% |
| C[C@@H]1O[C@H](O[C@H]2C[C@@H](O)[C@@]3(CO)[C@H]4[C@@H](O)C[C@]5(C)[C@@H](C6=CC(=O)OC6)CC[C@]5(O)[C@H]4CC[C@]3(O)C2)[C@@H](O)[C@H](O)[C@@H]1O | -76.3% (active) |
| COc1cc2c(c(OC)c1OC)-c1ccc(O)c(=O)cc1[C@H](N)CC2 | 14.9% |
| CC(C)c1c(CN(C)[C@@H](C)Cc2ccccc2)n(C)n(-c2ccccc2)c1=O | -17.7% |
| C[N+]1([O-])[C@@H]2CC(OC(=O)[C@@H](CO)c3ccccc3)C[C@@H]1[C@H]1O[C@H]12 (stereo not given in full) | -52.1% (active) |
| CC[C@H](CO)NC(=O)[C@H]1C=C2c3cccc4[nH]cc(c34)C[C@@H]2N(C)C1 | -13.5% |
| C[C@]12CC[C@H](O)C[C@@H]1CC[C@H]1[C@H]2CC[C@]2(C)C(=O)CC[C@@H]12 | 4.61% and 4.01% and -7.96% |

Same assay, conditions: Jurkat NFAT-bla M1, carbachol, beta-lactamase ratio, 5 h; at 38 µM (top of the series)

| Structure (SMILES) | activity change, negative = inhibition |
| --- | --- |
| CS(=N)(=O)CC[C@@H](N)C(=O)O (stereo not given in full) | 4.5% |
| CN1CCc2cc3c(cc2[C@@H]1[C@@H]1OC(=O)c2c1ccc1c2OCO1)OCO3 | -4.78% |
| COc1ccc(OC)c([C@H](O)[C@H](C)N)c1 | 2.27% |
| CNC[C@H](O)c1ccc(O)cc1 | 10.5% |
| COc1cc(C=C(C#N)C#N)cc(O)c1O | -29.4% |
| NNCc1cccc(O)c1 | -15.7% |
| CCCN(CCC)C(=O)Cc1c(-c2ccc(Cl)cc2)nc2c(Cl)cc(Cl)cn12 | 7.25% |
| C[C@]12CC[C@H](O)C[C@@H]1CC[C@H]1[C@H]2CC[C@]2(C)C(=O)CC[C@@H]12 | 8.64% |
